The source made the active and inactive calls. The calls were made as follows: active = hit-call score of the fitted dose curve at least 0.9, where 1 is the maximum; inactive = score below 0.9.
These molecules were tested against Retinoic acid receptor alpha (Homo sapiens) (UniProt P10276) (assay: ATG_DR5_RAR_CIS: Attagene CIS-FACTORIAL HepG2 Assay for human Retinoic Acid Receptor Alpha (RARE), DR5 submotif (AID 2282934;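 as to AC50: reporter responds to endogenous RAR alpha beta and gamma in HepG2 not RARA alone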)). Details: HepG2 Attagene cis-factorial RARE DR5 reporter, mRNA; actives raise or lower the signal.
Sequence of Retinoic acid receptor alpha (Homo sapiens) (P10276 whole entry, looked up): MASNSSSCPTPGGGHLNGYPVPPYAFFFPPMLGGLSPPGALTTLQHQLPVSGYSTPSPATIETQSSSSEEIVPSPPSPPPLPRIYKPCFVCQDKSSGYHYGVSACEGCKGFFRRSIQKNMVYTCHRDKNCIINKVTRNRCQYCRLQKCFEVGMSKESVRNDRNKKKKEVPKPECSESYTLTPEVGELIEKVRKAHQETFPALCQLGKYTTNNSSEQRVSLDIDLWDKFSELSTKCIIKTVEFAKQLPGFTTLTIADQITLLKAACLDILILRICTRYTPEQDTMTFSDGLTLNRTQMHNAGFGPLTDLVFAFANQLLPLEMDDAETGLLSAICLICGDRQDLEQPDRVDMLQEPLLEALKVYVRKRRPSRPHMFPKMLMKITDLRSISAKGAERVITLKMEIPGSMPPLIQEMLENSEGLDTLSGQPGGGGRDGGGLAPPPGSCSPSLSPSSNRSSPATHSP
Protocol: ATG_CIS is a cell-based, multiplexed-readout assay that uses HepG2, a human liver cell line, with measurements taken at 24 hours after chemical dosing in a 24-well plate.ATG_DR5_RAR_CIS is one of 52 assay component(s) measured or calculated from the ATG_CIS assay. It is designed to make measurements of mRNA induction, a form of inducible reporter, as detected with fluorescence intensity signals by Reverse transcription polymerase chain reaction (RT-PCR) and Capillary electrophoresis technology.Data from the assay component ATG_DR5_RAR_CIS was analyzed into 1 assay endpoint. This assay endpoint, ATG_DR5_CIS, was analyzed with bidirectional fitting relative to DMSO as the negative control and baseline of activity. Using a type of inducible reporter, measures of mRNA for gain or loss-of-signal activity can be used to understand the reporter gene at the transcription factor-level as they relate to the gene RARA and RARB and RARG. Furthermore, this assay endpoint can be referred to as a primary readout, because this assay has produced multiple assay endpoints where this one serves a reporter gene function. To generalize the intended target to other relatable targets, this assay endpoint is annotated to the nuclear receptor intended target family, where the subfamily is non-steroidal.
Human liver HepG2 cells are transiently transfected with multiple reporter transcription units (MRTUs) in 6-well plates using FuGene 6 reagent (Roche; 3 ml FuGene/1 mg DNA). The MRTU constructs are regulated by a cis-regulating element (promoter). […] A major difference between the CIS and TRANS system is that in CIS activities of endogenous TFs are measured, whereas the TRANS assay evaluates changes in activities of exogenous, chimeric NR-Gal4 proteins. […] At the end of 24 hour incubation, total RNA was isolated using TriZol reagent (Invitrogen). The isolated RNA is then reverse-transcribed using oligo(dT) primer and Mo-MLV reverse transcriptase (Invitrogen) with DNAse I (Ambion) treatment for 30 min. The one-tenth of the produced cDNA was amplified by PCR using Taq DNA polymerase (Invitrogen) and two reporter sequence-specific primers. The PCR products were fluorescently labeled by primer extension with 6-arboxyfluorescein (6-FAM) 5'-labeled reporter sequence-specific primer (2 min at 95 C, 20 s at 68 C and 10 min at 72 C) and these products were digested with 5U of HpaI (New England Biolabs) for 2h at 37 C. The fragments were purified using Qiaquick PCR columns (Qiagen), analyzed on an ABI 3130xL genetic analyzer (Applied Biosystems) with peak positions identified by using a set of X-rhodamine (ROX)-labeled MapMarker1000 molecular weight standards (BioVentures). The raw capillary electrophoresis data was processed using Attagraph software (Attagene).

| SMILES | outcome | AC50 |
| --- | --- | --- |
| CN(C)CCOC(c1ccccc1)c1ccccc1 | inactive |  |
| COC(=O)CC(C(C)=O)C(=O)OC (stereo not given) | inactive |  |
| Oc1ccc(Cc2ccccc2O)cc1 | inactive |  |
| CCOC=O | inactive |  |
| N=C(N)c1ccc(OCCCCCOc2ccc(C(=N)N)cc2)cc1 | inactive |  |
| FC(F)(F)C(F)(F)C(F)(F)C(F)(F)I | inactive |  |
| CCc1cccc(CC)c1N(COC)C(=O)CS(=O)(=O)O | inactive |  |
| O=C(Nc1cccc([N+](=O)[O-])c1)c1cc2ccccc2cc1O | inactive |  |
| C=Cc1ccc(O)c(OC)c1 | inactive |  |
| CN(Cc1cnc2nc(N)nc(N)c2n1)c1ccc(C(=O)N[C@@H](CCC(=O)O)C(=O)O)cc1 | inactive |  |
| O=S(=O)(O)c1ccccc1 | inactive |  |
| CCOC(C)=O | inactive |  |
| CC(O)COc1ccccc1 (stereo not given) | inactive |  |
| CN(CCO)S(=O)(=O)C(F)(F)C(F)(F)C(F)(F)C(F)(F)C(F)(F)C(F)(F)C(F)(F)C(F)(F)F | inactive |  |
| Oc1cccc2c(O)cccc12 | inactive |  |
| C=CC(F)(F)C(F)(F)C(F)(F)C(F)(F)F | inactive |  |
| Cc1ccccc1OCC(=O)O | inactive |  |
| CCC(C)c1ccccc1O (stereo not given) | inactive |  |
| CCOC=C(C(=O)OCC)C(=O)OCC | inactive |  |
| O=C(O)C(=O)O | inactive |  |

| SMILES | outcome | AC50 |
| --- | --- | --- |
| CC1=CC(=O)c2ccccc2C1=O | inactive |  |
| O=C(O)c1cccc(C(=O)O)n1 | inactive |  |
| NC(C(F)(F)F)C(F)(F)F | inactive |  |
| NCCN | inactive |  |
| CCCCCCCCCCCC[N+](C)(C)Cc1ccccc1 | inactive |  |
| C[C@]12CC[C@@H]3c4ccc(O)cc4CC[C@H]3[C@@H]1CC[C@@H]2OC(=O)CCC1CCCC1 | inactive |  |
| CCCC=O | inactive |  |
| c1cc[nH]c1 | inactive |  |
| CCCCCCCCCCCC[N+](C)(C)CCCCCCCCCCCC | inactive |  |
| O=C(Nc1ccc(Cl)c(Cl)c1)c1cc(Cl)cc(Cl)c1O |  | 1.37 µM (active) |
| O=C1OC(=O)C(F)(F)C1(F)F | inactive |  |
| CC(C)(C)c1ccc(O)c(O)c1 | inactive |  |
| CCc1cccc(CC)c1NC(=O)C(=O)O | inactive |  |
| O=C1Cc2ccccc2N1c1c(Cl)cccc1Cl | inactive |  |
| Cc1ccc2ccc3ccc(C)cc3c2c1 | inactive |  |
| CC(=O)Nc1ccc(O)cc1 | inactive |  |
| Cn1sccc1=O |  | 168 µM (active) |
| C=CC(=O)OCCC(F)(F)C(F)(F)C(F)(F)C(F)(F)C(F)(F)C(F)(F)F | inactive |  |
| CCC1CO1 (stereo not given) | inactive |  |
| O=CC(F)(F)C(F)(F)C(F)(F)C(F)F | inactive |  |

Source: PubChem BioAssay (EPA / NIEHS)
